Reference: PubChem BioAssay (NCATS)
Records with an inconclusive call do not appear. Where a call stands in place of a potency, no number is given. The source made the active and inactive calls. Calls come from the whole dose curve; as a rule, active = well fitted curve in the direction sought with a large enough effect; inconclusive = small, poorly fitted or top-dose-only effect, or another doubt; inactive = no such curve, though single readings can be large; an effect the other way counts as inactive or inconclusive.

What was measured:
[1] = biological target: Voltage-gated inwardly rectifying potassium channel KCNH2 (Homo sapiens) (UniProt Q12809); experiment: qHTS Assay for Small Molecule Inhibitors of the Human hERG Channel Activity (AID 588834);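 note: lower thallium flux fluorescence means stronger hERG block; nearly all actives have a fitted effect of over 50% in size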
Outline: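 Thallium serves as surrogate for K+ influx through BacMam-delivered hERG in U2OS cells. Compounds are added for about 10 minutes after dye loading; stimulation buffer then starts flux, monitored kinetically on FDSS.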

[2] = biological target: Glutaminase kidney isoform, mitochondrial (Homo sapiens) (UniProt O94925); experiment: qHTS for Inhibitors of Glutaminase (GLS): LOPAC Validation (AID 624146); note: nearly all actives have a fitted effect of over 60% in size
Outline: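 Compounds were pin-transferred onto hKGA, after which L-glutamine (1 mM solution) and a detection mix of glutamate oxidase, HRP and Amplex Red were added. Initial and 30 min RT fluorescence reads were collected.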

[3] = qHTS of Trypanosoma Brucei Inhibitors: LOPAC Validation (AID 624147)
Outline: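 Readout: single end-point luminescence (Kinase-Glo Plus, 10 min). Reaction conditions were TbPYK/substrate plus 130 uM ADP, 45 min at RT, pH 7.2 TEA buffer. No-enzyme wells served as controls, and data were normalized before concentration-response fitting.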
Potency is the fitted concentration of half-maximal effect.

Glutaminase kidney isoform, mitochondrial (Homo sapiens), sequence (O94925 whole entry, looked up, canonical isoform): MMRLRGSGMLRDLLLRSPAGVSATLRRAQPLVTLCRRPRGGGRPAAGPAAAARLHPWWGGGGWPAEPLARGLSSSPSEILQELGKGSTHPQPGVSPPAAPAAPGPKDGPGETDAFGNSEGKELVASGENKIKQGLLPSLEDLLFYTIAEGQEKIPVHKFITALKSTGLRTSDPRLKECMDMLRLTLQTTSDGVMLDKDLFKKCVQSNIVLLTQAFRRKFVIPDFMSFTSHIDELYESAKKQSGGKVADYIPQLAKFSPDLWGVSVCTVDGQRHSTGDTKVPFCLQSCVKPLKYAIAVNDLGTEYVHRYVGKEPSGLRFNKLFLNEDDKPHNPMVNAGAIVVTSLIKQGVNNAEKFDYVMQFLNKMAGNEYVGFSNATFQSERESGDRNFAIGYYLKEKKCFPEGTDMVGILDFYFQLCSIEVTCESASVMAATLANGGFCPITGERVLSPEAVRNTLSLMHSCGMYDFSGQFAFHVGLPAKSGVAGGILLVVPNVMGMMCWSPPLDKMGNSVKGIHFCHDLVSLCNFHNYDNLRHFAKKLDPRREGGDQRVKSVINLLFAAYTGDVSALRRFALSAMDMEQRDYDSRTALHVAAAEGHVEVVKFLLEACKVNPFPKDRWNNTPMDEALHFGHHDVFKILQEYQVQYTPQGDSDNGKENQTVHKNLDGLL
Voltage-gated inwardly rectifying potassium channel KCNH2 (Homo sapiens), sequence (Q12809 whole entry, looked up): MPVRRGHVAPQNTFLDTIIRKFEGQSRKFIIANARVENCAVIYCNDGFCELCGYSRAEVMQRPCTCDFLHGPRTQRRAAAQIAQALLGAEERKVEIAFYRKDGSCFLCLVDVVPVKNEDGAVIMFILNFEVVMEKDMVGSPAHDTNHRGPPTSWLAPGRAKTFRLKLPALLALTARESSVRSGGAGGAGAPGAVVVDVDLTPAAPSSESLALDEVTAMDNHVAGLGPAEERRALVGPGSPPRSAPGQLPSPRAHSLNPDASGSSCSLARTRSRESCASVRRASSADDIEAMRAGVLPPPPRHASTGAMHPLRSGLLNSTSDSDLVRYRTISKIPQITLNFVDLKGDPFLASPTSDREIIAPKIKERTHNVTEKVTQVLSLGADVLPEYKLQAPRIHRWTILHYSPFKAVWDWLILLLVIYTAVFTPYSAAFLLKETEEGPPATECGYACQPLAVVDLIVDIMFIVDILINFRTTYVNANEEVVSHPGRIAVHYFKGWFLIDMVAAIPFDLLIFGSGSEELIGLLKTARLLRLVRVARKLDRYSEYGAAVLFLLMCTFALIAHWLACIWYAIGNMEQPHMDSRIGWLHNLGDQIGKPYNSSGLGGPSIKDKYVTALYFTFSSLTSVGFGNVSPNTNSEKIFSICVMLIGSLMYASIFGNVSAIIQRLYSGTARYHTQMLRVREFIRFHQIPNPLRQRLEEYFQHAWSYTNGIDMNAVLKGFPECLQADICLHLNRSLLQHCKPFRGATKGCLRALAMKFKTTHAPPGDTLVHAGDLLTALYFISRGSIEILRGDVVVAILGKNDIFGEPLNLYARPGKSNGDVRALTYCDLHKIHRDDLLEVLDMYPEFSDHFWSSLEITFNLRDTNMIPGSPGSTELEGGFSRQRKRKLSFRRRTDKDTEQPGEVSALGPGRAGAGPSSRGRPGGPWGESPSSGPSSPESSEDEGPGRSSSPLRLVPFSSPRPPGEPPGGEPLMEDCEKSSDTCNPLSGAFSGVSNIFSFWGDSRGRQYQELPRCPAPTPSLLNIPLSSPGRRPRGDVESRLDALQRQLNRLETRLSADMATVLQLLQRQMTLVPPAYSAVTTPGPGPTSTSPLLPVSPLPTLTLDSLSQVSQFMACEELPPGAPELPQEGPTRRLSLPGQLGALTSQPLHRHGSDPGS

Structure (SMILES)	Potency [1]	Potency [2]	Potency [3]
CN1CCc2ccccc2Cc2[nH]c3ccccc3c2CC1	8.91 µM (active)	8.91 µM (active)	inactive
O=C(O)[C@@H]1C[C@@H](C(=O)O)N1	inactive	inactive	inactive
NC(N)=NC(=O)c1nc(Cl)c(N2CCCCCC2)nc1N	8.91 µM (active)	inactive	inactive
O=C(c1cc(O)c(O)c([N+](=O)[O-])c1)c1ccccc1F	inactive	4.47 µM (active)	inactive
NCCSSCCN	inactive	inactive	inactive
O=C(O)c1cc(=O)c2ccccc2[nH]1	inactive	inactive	inactive
O=C(/C=C/c1ccc(O)cc1)c1ccc(O)cc1O	3.98 µM (active)	10 µM (active)	inactive
Fc1cccc(/C=N/N=C/c2cccc(F)c2)c1	inactive	inactive	inactive
O=S(=O)(c1cccc2c(I)cccc12)N1CCCNCC1	11.2 µM (active)	inactive	inactive
CCN1/C(=C/C(C)=O)Sc2ccc(OC)cc21	inactive	inactive	inactive
COc1cc(C(O)CO)ccc1OS(=O)(=O)O (stereo not given)	inactive	inactive	inactive
Fc1ccc(C(OCCCc2cnc[nH]2)c2ccc(F)cc2)cc1	1.41 µM (active)	inactive	inactive
O=C(/C=C/c1ccc(O)c(O)c1)OCCc1ccccc1	inactive	0.891 µM (active)	inactive
CCCCCCCCCCCCCCCCCC(=O)OC(CC(=O)O)C[N+](C)(C)C (stereo not given)	inactive	inactive	inactive
Oc1cc(O)cc(/C=C/c2ccc(O)c(O)c2)c1	inactive	2 µM (active)	13.5 µM (active)
